Test results reported in PubChem BioAssay (NCI).
Compounds without any hit were thinned out: in the full panel of roughly 83,000, 20% have a hit.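 Single-concentration screen, 48 h exposure, 96-well plates. Endpoint: percent growth. Below 10 = active.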 Unmarked numbers belong to inactive results. Active and inactive are the calls of the source.

These molecules were tested on NCI-H226 lung (assay: NCI-60 one-dose screen, 48 h (100 = growth as untreated, 0 = no growth, -100 = all killed)). Settings: 10 µM unless noted.
For `O=C(COc1ccc(NC(=O)Nc2ccc(Cl)c(Cl)c2)cc1)N=Nc1c(O)[nH]c2ccccc12`, the growth was -34.7% (active).
With `COc1ccc(-c2nnc3ccc(N/N=C/c4ccc(O)cc4)nn23)cc1` the growth was 77.5%.
`CCCSc1nc(NCCc2c[nH]c3ccccc23)c(C#N)c(-c2ccccc2)n1` showed a growth of 65.4%.
`CSc1ccc(C(=O)Nc2ccc3nnn(/C(C#N)=C/c4ccccn4)c3c2)cc1` was tested, and the growth was -53.4% (active).
Work on `CC(=O)OC[C@@]1(C)C2CC[C@]3(C)C(CC=C4C5CC(C)(C)CC[C@]5(C(=O)Nc5cccc(C)c5)CC[C@]43C)[C@@]2(C)C[C@@H](OC(C)=O)[C@@H]1OC(C)=O` (some centres not stated) yielded a growth of 39%.
`CN(C)c1ccnc(CNCCSC2(c3ccccc3)c3ccccc3C=Cc3ccccc32)c1` gave a growth of 16.7%.
`Cn1cc(-c2nnc(N)nc2-c2c[nH]c3ccc(F)cc23)c2cccnc21` gave a growth of 72.4%.
In the case of `Clc1cccc(-c2ccc(OCCCN3CCN(c4ccncc4)CC3)cc2)c1`, the growth was 41.3%.
For `Cc1ccccc1[C@H]1C(C(=O)c2ccc(Cl)cc2)C2(N[C@@H]1c1ccccc1)C(=O)Nc1ccc(Br)cc12` (some centres not stated), the growth was 25.5%.
With `CN(C)c1ccnc(CNCCSC2(c3ccc(C(F)(F)F)cc3)c3ccccc3C=Cc3ccccc32)c1` the growth was 25.9%.
In the case of `O=C(c1ccc(OCCN2CCOCC2)cc1)C1[C@H](c2ccc(Cl)cc2)[C@@H](c2ccccc2)NC12C(=O)Nc1ccc(Cl)cc12` (some centres not stated), the growth was 48.3%.
`COc1cc(CNC(=O)/C=C/c2ccc3c(c2)OCO3)ccc1OCc1cn(-c2ccc([N+](=O)[O-])cc2)nn1` gave a growth of 60.6%.
